The values that follow come from PubChem BioAssay.

Assay [1] deals with XIP peptide (Xip251-270) binding. Description: XIP fragment 251-270 binding compounds – biochemical, small-molecule microarray, fluorescence 635/667 nm, 0.1 µg/mL protein, primary screen (AID 1182). To be noted: fluorescent protein binding, 635 nm, higher = more signal, called active from +8 up or from −8 down.
Assay [2] relates to XIP peptide (Xip251-270). Description: compounds binding XIP fragment 251-270 – biochemical, small-molecule microarray, fluorescence 635/667 nm, 0.5 µg/mL protein, primary screen (AID 1183). To be noted: fluorescence 635 nm, higher = more signal.
Assay [3] is described as follows: blood-stage malaria parasite viability loss – strain 3D7, DAPI fluorescence, 100 nL, primary screen (AID 1184).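 Note: parasites grown inside human red blood cells in medium with human serum.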 To be noted: P. falciparum 3D7 growth, 3 d, higher = more signal.
Assay [4] concerns the target Homeobox protein Hox-A13 (Mus musculus) (UniProt Q62424). Kind of assay: disruptors of Hoxa13 oligonucleotide interaction – biochemical, fluorescence polarization, labeled oligonucleotide, primary screen (AID 1185). To be noted: Hoxa13:DNA binding, 15 min, higher = more signal, called active from +8 up or from −8 down. On the technique in general: In fluorescence polarisation assays a small probe gives low polarisation when free and higher when bound to something large.

Each structure is given as a SMILES string. Activity calls are given as the source filed them.

Chain of Homeobox protein Hox-A13 (Mus musculus) (Q62424 whole entry, looked up): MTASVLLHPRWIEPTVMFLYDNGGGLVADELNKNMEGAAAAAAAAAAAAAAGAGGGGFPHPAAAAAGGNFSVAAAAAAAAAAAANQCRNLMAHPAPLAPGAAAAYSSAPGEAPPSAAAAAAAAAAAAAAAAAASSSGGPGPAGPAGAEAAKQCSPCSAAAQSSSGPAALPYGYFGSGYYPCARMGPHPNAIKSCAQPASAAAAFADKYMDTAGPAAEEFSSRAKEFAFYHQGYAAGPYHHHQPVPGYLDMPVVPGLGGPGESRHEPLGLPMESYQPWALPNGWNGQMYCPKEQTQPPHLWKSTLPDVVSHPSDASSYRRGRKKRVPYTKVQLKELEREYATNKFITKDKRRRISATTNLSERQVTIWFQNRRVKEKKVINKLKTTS

On to `CC(C)=NOC[C@@H](O)[C@H]1O[C@@H]2OC(C)(C)O[C@@H]2[C@H]1O`, for which the composite z-score in assay [1] was 0.524 (inactive); in assay [2], -0.122. The z-score in assay [3] is 0.292; in assay [4], 0.483 (inactive).
Taken in the same sequence, the figures for `Cc1ccc2[nH]c3nc(CCCn4ccnc4-c4ccccc4)nnc3c2c1` were -0.0582 (inactive), 0.623, -1.09 and -0.867 (inactive).
Consider `CO[C@H]1C[C@@H]2C[C@H](O)CC(CC(=O)O[C@@H](C=CCC(C)C)C[C@@H]3CC[C@H](C)[C@@H](C1)O3)O2`, for which the figures for the composite z-score in assay [1] and in assay [2] were -0.199 (inactive) and 0.142, respectively. The z-score was -0.825 in assay [3] and -0.952 (inactive) in assay [4].
Consider `O=C1[C@H]2[C@H]3[C@H](O)[C@H](O)CC(=NO[C@@H]4O[C@H](CO)[C@@H](O)[C@H](O)[C@H]4O)[C@@H]3CC[C@H]2C(=O)N1c1cccc(Oc2ccccc2)c1`, for which the composite z-score in assay [1] was 0.311 (inactive); in assay [2] it was 0.519. The z-score in assay [3] is -0.197; in assay [4] it was -1.14 (inactive).
For the molecule `CON=C(C)CCN1CCc2nc(-c3ccccc3)c(-c3ccccc3)cc2C1`, the composite z-score in assay [1] is 0.257 (inactive); in assay [2], 0.41. The values for the z-score in assay [3] and in assay [4] were -1.38 and -2.53 (inactive), respectively.
The matching figures for `O=C1C=C[C@@H](O)[C@@H]2[C@@H]3C(=O)N(Cc4ccc5c(c4)OCO5)C(=O)[C@@H]3CC[C@@H]12`: -0.297 (inactive), 0.228, -0.786 and -0.416 (inactive).
The matching figures for `CO[C@H]1COC(=O)[C@H](C)COC(=O)[C@@H](OCc2ccccc2)C=C[C@@H]1C`: 0.277 (inactive), -0.348, 1.25 and -0.571 (inactive).
The matching figures for `CC(C)CON=C1C[C@@H](O)[C@@H](O)[C@@H]2[C@@H]3C(=O)N(C(C)(C)C)C(=O)[C@@H]3CC[C@@H]12`: 0.0494 (inactive), -0.295, -1.62 and -0.298 (inactive).
